Experimental data from the supplement of paper PMC10849652.
About 8,800 targets were measured; listed, in parts, are those with a hit and a random draw of the rest. About 0.5% of all pairs of compound and target were hits. Unmarked numbers belong to inactive results.

compound: CC[C@@H]1C(=O)N(C)c2cnc(Nc3ccc(C(=O)N[C@H]4CC[C@H](N5CCN(CC6CC6)CC5)CC4)cc3OC)nc2N1C(C)C [volasertib]; test: log2 fold change, soluble protein after heating vs DMSO (PISA); higher = thermal stabilisation; K562 lysate, 10 uM; active = over 0.2 and 3.5 SD of the protein, either way, in both replicates (recomputed)
How it was run: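 Values give the log-two fold change in thermal stability against solvent controls, from duplicates. Crude K562 extract at 1 mg/mL protein, made by dounce homogenisation in PBS pH 7.4 with 1 mM MgCl2, was treated with 10 μM compound for 30 min. After 3 min heating across 48°C-58°C, aliquots were pooled, adjusted to 0.5% NP-40 at 4°C and centrifuged at 21,000xg for 90 min. The supernatant was measured by TMTpro 16plex LC-MS/MS with channel sums equalised.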

UniProt Q6P4E1, sequence (Q6P4E1 whole entry, looked up): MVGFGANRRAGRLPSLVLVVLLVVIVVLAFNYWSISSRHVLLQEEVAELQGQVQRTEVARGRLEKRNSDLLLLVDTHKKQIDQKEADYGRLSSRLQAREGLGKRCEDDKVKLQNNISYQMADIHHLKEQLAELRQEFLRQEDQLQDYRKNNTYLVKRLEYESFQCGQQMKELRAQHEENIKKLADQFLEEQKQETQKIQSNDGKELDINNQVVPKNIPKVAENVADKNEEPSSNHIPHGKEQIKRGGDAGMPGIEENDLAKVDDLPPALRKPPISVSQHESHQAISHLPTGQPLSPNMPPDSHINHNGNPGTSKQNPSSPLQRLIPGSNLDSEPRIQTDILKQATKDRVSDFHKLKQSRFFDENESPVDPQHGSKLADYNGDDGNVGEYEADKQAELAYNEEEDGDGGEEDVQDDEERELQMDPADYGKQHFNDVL
UniProt Q5VT25, sequence (Q5VT25 whole entry, looked up): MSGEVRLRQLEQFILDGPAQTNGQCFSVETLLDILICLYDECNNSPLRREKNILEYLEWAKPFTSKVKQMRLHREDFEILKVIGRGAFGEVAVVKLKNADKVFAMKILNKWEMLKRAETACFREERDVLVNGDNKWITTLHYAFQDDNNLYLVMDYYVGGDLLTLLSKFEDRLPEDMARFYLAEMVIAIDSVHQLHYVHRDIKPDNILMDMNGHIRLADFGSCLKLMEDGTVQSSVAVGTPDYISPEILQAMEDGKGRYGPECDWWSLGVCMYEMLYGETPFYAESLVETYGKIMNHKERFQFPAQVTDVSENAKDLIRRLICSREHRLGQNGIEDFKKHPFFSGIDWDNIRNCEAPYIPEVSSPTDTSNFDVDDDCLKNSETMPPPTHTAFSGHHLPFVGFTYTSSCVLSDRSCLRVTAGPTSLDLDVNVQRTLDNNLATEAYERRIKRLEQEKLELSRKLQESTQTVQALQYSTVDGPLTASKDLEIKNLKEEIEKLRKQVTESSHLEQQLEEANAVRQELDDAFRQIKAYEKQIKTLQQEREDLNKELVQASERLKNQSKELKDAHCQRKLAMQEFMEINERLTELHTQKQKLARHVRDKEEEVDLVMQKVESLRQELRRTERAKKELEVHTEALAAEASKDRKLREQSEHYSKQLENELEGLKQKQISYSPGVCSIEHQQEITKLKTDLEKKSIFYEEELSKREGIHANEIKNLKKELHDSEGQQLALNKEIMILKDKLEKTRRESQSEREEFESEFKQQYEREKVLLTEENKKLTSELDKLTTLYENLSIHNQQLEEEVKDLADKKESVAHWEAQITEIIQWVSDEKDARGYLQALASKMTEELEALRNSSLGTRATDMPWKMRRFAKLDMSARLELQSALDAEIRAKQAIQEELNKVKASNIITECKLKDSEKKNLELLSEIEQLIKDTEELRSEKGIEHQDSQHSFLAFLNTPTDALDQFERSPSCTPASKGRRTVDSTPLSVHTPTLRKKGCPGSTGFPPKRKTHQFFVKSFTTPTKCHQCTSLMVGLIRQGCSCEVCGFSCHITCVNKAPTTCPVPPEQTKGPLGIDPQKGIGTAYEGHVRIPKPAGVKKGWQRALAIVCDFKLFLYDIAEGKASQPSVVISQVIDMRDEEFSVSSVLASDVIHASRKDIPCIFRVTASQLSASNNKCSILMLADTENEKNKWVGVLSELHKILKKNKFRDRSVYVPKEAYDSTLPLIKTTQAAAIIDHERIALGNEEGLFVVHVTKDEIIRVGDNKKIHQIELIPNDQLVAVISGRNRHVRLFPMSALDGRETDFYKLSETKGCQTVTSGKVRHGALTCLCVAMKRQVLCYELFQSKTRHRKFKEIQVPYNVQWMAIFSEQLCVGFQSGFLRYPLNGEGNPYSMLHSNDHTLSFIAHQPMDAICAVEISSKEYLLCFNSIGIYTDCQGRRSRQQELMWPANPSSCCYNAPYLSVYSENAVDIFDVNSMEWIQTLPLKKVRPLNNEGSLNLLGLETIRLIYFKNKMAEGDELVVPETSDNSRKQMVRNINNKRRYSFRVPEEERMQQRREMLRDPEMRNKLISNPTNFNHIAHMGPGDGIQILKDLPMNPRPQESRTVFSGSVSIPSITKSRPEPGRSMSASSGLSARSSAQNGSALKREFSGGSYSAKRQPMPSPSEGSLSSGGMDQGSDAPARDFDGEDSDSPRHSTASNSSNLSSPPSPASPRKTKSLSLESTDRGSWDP
UniProt Q9UL45, sequence (Q9UL45 whole entry, looked up): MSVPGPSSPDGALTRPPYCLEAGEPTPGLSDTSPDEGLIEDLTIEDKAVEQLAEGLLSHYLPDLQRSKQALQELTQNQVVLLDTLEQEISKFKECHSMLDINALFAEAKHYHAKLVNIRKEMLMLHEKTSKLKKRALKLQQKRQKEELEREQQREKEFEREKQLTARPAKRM
UniProt O75081, sequence (O75081 whole entry, looked up): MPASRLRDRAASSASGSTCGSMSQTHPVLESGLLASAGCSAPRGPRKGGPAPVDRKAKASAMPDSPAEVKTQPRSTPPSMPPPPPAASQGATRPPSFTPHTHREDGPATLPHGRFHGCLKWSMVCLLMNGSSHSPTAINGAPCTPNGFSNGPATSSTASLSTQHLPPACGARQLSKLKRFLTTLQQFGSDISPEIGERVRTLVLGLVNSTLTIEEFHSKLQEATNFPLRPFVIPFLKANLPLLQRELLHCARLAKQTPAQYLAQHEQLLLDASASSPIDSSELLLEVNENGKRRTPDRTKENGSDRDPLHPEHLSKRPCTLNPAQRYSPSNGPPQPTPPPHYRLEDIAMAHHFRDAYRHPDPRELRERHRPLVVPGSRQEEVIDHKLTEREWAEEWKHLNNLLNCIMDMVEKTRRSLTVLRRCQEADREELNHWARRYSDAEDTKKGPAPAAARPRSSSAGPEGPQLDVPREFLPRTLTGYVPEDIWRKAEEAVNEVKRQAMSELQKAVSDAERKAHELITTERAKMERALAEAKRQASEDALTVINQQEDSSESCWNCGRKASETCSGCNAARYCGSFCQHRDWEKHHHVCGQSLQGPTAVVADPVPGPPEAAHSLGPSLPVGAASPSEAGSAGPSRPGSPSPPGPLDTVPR
UniProt O75794, sequence (O75794 whole entry, looked up): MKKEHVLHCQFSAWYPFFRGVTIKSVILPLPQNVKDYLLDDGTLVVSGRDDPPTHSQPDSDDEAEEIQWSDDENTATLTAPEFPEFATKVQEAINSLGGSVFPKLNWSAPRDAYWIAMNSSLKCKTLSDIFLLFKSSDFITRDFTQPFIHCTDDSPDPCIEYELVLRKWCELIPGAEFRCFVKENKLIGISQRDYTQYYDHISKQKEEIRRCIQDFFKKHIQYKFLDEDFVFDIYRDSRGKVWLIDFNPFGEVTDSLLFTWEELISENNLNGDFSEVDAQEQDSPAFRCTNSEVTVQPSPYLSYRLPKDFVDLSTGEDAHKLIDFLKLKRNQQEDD
UniProt O75143, sequence (O75143 whole entry, looked up): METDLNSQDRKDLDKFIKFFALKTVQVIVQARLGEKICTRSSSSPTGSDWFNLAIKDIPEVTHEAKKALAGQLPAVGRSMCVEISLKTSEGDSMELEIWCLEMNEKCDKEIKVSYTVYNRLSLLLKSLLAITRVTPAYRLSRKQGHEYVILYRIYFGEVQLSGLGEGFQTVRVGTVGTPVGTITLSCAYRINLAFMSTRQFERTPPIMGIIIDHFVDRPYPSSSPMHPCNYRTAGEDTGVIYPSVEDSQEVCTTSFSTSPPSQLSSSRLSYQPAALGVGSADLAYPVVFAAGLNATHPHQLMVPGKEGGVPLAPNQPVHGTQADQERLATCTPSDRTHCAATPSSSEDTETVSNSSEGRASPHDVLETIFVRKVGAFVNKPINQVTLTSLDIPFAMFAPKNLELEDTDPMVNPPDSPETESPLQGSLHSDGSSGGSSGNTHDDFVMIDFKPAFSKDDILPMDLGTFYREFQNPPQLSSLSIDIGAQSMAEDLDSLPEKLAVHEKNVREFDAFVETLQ
UniProt Q5BKX5, sequence (Q5BKX5 whole entry, looked up): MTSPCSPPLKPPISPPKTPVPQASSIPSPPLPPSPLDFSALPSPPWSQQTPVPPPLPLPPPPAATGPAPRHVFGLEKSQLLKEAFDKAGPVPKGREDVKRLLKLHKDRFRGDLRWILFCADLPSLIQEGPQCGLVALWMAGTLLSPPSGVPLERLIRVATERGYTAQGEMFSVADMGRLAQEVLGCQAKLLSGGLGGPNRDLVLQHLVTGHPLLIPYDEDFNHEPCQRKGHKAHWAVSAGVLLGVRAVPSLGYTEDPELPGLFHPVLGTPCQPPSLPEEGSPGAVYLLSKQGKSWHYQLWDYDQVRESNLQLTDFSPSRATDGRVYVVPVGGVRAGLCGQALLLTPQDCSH
UniProt Q96NL8, sequence (Q96NL8 whole entry, looked up): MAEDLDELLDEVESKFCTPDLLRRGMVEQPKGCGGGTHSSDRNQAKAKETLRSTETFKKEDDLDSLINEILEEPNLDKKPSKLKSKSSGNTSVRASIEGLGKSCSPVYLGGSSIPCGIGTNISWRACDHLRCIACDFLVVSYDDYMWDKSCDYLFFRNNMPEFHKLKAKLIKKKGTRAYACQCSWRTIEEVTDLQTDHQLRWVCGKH
UniProt Q9UEE9, sequence (Q9UEE9 whole entry, looked up): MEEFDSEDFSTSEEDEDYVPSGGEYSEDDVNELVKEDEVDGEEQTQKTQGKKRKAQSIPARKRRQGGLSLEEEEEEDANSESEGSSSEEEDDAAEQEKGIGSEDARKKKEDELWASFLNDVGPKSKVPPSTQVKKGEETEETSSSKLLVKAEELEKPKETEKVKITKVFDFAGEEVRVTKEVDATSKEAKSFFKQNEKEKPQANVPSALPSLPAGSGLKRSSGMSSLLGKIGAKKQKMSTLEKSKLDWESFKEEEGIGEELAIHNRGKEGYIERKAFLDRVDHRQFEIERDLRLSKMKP
UniProt Q15834, sequence (Q15834 whole entry, looked up): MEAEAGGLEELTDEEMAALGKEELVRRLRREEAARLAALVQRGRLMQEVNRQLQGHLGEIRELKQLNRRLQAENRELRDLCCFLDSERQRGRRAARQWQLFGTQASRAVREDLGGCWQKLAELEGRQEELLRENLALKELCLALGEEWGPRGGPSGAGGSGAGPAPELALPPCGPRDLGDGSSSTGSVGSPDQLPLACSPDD

Target | log2 fold change
CENPQ (UniProt Q7L2Z9) | -0.115
CD63 (UniProt P08962) | 0.023
CARS isoform 3 (UniProt P49589) | -0.052
CCNC (UniProt P24863) | -0.079
CBFA2T3 (UniProt O75081) | -0.02
BUB1B isoform 3 (UniProt O60566) | -0.014
CES2 isoform 4 (UniProt O00748) | 0.004
CDC123 (UniProt O75794) | -0.05
CCDC85B (UniProt Q15834) | 0.345
CARD9 (UniProt Q9H257) | -0.001
CANX isoform 2 (UniProt P27824) | 0.033
CDKN2AIP (UniProt Q9NXV6) | -0.008
AURKA (UniProt O14965) | -0.015
CDC42BPA isoform 6 (UniProt Q5VT25) | -0.043
ATG13 isoform 2 (UniProt O75143) | 0.007
CARHSP1 (UniProt Q9Y2V2) | -0.024
CCAR2 (UniProt Q8N163) | -0.031
ATP6V0A2 (UniProt Q9Y487) | 0.005
CCPG1 isoform 5 (UniProt Q9ULG6) | 0
CCNB1 (UniProt P14635) | -0.043

Target | log2 fold change
CCNH (UniProt P51946) | 0.003
BCAR1 isoform 6 (UniProt P56945) | -0.018
CDAN1 (UniProt Q8IWY9) | -0.034
CDK13 (UniProt Q14004) | -0.123
CFDP1 (UniProt Q9UEE9) | 0.039
ATP11A (UniProt P98196) | 0.026
BCKDK (UniProt O14874) | -0.037
BLOC1S6 (UniProt Q9UL45) | 0.032
CBX1 (UniProt P83916) | 0.01
CDC7 (UniProt O00311) | -0.097
C19orf54 (UniProt Q5BKX5) | -0.058
C8orf37 (UniProt Q96NL8) | -0.043
CDK2 (UniProt P24941) | -0.025
CEP76 (UniProt Q8TAP6) | 0
CDK11B (UniProt P21127) | -0.057
CASC4 (UniProt Q6P4E1) | 0.017
CCDC32 isoform 2 (UniProt Q9BV29) | 0.021
BCR (UniProt P11274) | -0.056
ATP13A1 (UniProt Q9HD20) | -0.036
CDKN1C (UniProt P49918) | -0.066
